Data reported in PubChem BioAssay AID1244 (Sanford-Burnham Center for Chemical Genomics, 2008).
Calls of active or inactive are those of the source. The rule behind the calls is not given here.

Assay: displacers of FITC-Bim-BH3 from Bcl-B – biochemical, fluorescence polarization, Bim-BH3 peptide, counter-screen for TR3-derived Bcl-B inhibitor project, dose response (AID 1244)
Details: Bcl-B/FITC-Bim-BH3 peptide binding

| Structure (SMILES) | EC50 |
| --- | --- |
| Cc1cc(C)nc(/N=C(/N)Nc2cccc(N)c2)n1 | > 25 µM (inactive) |
| Cc1ccc(C)n1-c1ccc(Br)cc1C(=O)O | 0.48 µM (active) |
